This excerpt belongs to a sample that is enriched for hits.
Pf Dd2 inh = Plasmodium falciparum Dd2 growth inhibition | P. falciparum Dd2 growth, SYBR Green, 72 h | Potency, µM (highest dose often 28.9 µM), without a hit: at the top dose activity, negative = inhibition, usual class: inhibitors | 120,000 compounds, 4.3% hits; active means well fitted inhibition curve with a large enough effect;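 further: plate controls were DMSO vehicle for no effect and reference drug for full effect; nearly all actives have a fitted effect of over 65% in size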
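Infected erythrocytes (Dd2, 0.3% parasitemia, 2.5% hematocrit final) are added to compound in RPMI-1640/Albumax II medium, grown 72 h at 37C in low oxygen, then lysed with saponin/Triton-X containing SYBR Green and read by fluorescence.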
Starred values were filed as active, the others as inactive; [ ] = dose if it differs, or a comment. Potency means the concentration at half of the fitted maximal effect.

How did COc1cccc(CC(=O)N2CCN(C(=O)c3nnn4c3COC(c3ccc(Cl)cc3)C4)CC2)c1 (stereo not given) do in these assays?
Pf Dd2 inh: -21.6%

How did CCc1ccc(OCC(=O)NCC(c2ccc(OC)cc2)N2CCOCC2)cc1 (stereo not given) do in these assays?
Pf Dd2 inh: 3.16µM*

What do the screens show for `Cc1ccc(CNC(=O)CSc2nc3n[nH]c(C)c3c(=N)n2-c2cccc(C)c2)cc1`?
Pf Dd2 inh: -13.1%

Results for CN1CCCCC(CC(=O)Nc2ccc3c(c2)OCCO3)C1=O (stereo not given) ?
Pf Dd2 inh: -18.1%

What do the screens show for `O=C1CC(c2ccccc2)N(C(=O)CNS(=O)(=O)c2ccc3c(c2)CCC3)CCCCCCN1` (stereo not given)?
Pf Dd2 inh: 11.2µM*

How did Cc1oc2c(c1C(=O)N1CCN(C3CCCC3)CC1)CN(Cc1cccc(F)c1)CC2 do in these assays?
Pf Dd2 inh: 8.91µM*

How did O=C(Cn1nc(-c2ccc(Cl)cc2)c2ccccc2c1=O)Nc1cccc(Br)c1 do in these assays?
Pf Dd2 inh: -8.2%

What do the screens show for `CC(C)NC(=O)NC[C@H]1OC[C@@H](NC2CCNCC2)[C@@H]1O`?
Pf Dd2 inh: -6.1%[44.1 µM]

How did COc1ccc(CNC(=O)CCS(=O)(=O)c2cc(Br)cc3c2N(C(C)=O)C(C)C3)cc1 (stereo not given) do in these assays?
Pf Dd2 inh: 3.5%

How did CCN(C(=O)CSc1nc2ccccc2[nH]1)c1ccccc1 do in these assays?
Pf Dd2 inh: 41.0%[5.79 µM]

How did Cc1cccnc1CN1CCN(C(=O)C2CC3(CCNCC3)CN2C)CC1 (stereo not given) do in these assays?
Pf Dd2 inh: 9.8%

What do the screens show for `O=C1NCCOCCCN(C(=O)C2CC2)[C@H]2CCCC[C@@H]12`?
Pf Dd2 inh: -11.7%

What do the screens show for `CN1[C@@H](CCC(=O)NCc2cccs2)CNC(=O)[C@H]2NCC[C@H]21`?
Pf Dd2 inh: 0.3%[44.1 µM]

How did CCOc1cccc2c1Oc1nc(-c3ccccc3)nc(SCC(=O)Nc3ccc(F)cc3)c1C2 do in these assays?
Pf Dd2 inh: 7.94µM*

How did CCn1ncc(CN2CCC(N3C(=O)C4(CCCC4)C3c3scnc3C)CC2)c1C (stereo not given) do in these assays?
Pf Dd2 inh: inactive

What do the screens show for `COCC(=O)NC1CCC12CCN(C(=O)c1ocnc1C)CC2` (stereo not given)?
Pf Dd2 inh: -4.2%

How did CCOc1ccccc1NC(=O)c1c(NCc2sccc2C)sc2c1CCC(C)C2 (stereo not given) do in these assays?
Pf Dd2 inh: 5.62µM*

What do the screens show for `CC(=O)N1CCc2c(sc3c2c(=O)n(-c2ccccc2)c(=O)n3CC(=O)Nc2cc(C)cc(C)c2)C1`?
Pf Dd2 inh: -2.6%

What do the screens show for `Cc1ccc(S(=O)(=O)c2nc(-c3cccs3)oc2SC(C)C)cc1`?
Pf Dd2 inh: -9.4%

Results for O=C(Nc1ccc(F)cc1)C1CCCN(c2ncnc3c2nc2n3CCCCC2)C1 (stereo not given) ?
Pf Dd2 inh: -20.1%

What do the screens show for `CCS(=O)(=O)N(C1CC1)C1CCOC2(CCN(C(=O)c3ccc(F)cc3)CC2)C1` (stereo not given)?
Pf Dd2 inh: 45.1%

Results for O=C(Nc1ccccc1F)N1CC2CCC(C1)N2Cc1cccc(Cl)c1 ?
Pf Dd2 inh: 8.7%

What do the screens show for `COCCN1C(=O)c2ccccc2C(C(=O)Nc2ccccc2O)C12CCCC2` (stereo not given)?
Pf Dd2 inh: inactive

Results for Cc1cc(Oc2nc3ccccn3c(=O)c2/C=C(\C#N)c2nc3ccccc3s2)ccc1Cl ?
Pf Dd2 inh: inactive

How did COc1ccccc1N1CCN(C(=O)c2ccc3c(c2)N(Cc2ccccc2)C(=O)c2ccccc2S3(=O)=O)CC1 do in these assays?
Pf Dd2 inh: 7.08µM*

What do the screens show for `CCOc1ccccc1NC(=O)c1c(NC(=O)C(C)Oc2ccc(Cl)cc2)sc2c1CCCCC2` (stereo not given)?
Pf Dd2 inh: 10µM*

How did Cc1noc(C)c1CCC(=O)N1CCn2nc(Cc3ccccc3)cc2C1 do in these assays?
Pf Dd2 inh: -12.5%

What do the screens show for `Cn1c(=O)n(C)c2cc(N3CCCC3)c(NC(=O)Nc3ccccc3)cc21`?
Pf Dd2 inh: inactive

Results for CCCNC(=O)N[C@@H]1CCC[C@@H](C(=O)NCc2cc(C)on2)CC(=O)N(C)C1 ?
Pf Dd2 inh: 18.9%[44.1 µM]

How did Cc1ccc(Cn2cc(-c3ccncc3)cc2C(=O)N(C)Cc2ccccc2)cc1 do in these assays?
Pf Dd2 inh: -16.0%

How did COc1ccc(C(=O)N2CCCN(c3cc(-c4ccccc4)[nH]n3)CC2)c(C)c1 do in these assays?
Pf Dd2 inh: inactive

What do the screens show for `Cc1cc(C)cc(N2CCN(Cc3cn(-c4ccccc4)nn3)CC2=O)c1`?
Pf Dd2 inh: 11.2µM*

How did O=C(NCc1cc(F)cc(F)c1)c1nnn2c1COC(c1ccc(Br)cc1)C2 (stereo not given) do in these assays?
Pf Dd2 inh: inactive

What do the screens show for `CCN(C(=O)CSc1nc2ncccc2[nH]1)c1ccc(C(C)C)cc1`?
Pf Dd2 inh: -23.6%

What do the screens show for `Clc1ccccc1C1(c2ccnc(NCc3ccccc3)n2)CCNCC1`?
Pf Dd2 inh: 4.47µM*

Results for Cc1cc(F)ccc1OC1CN(C(=O)c2ccccn2)C1 ?
Pf Dd2 inh: -0.3%[44.1 µM]

How did CCNC(=O)c1cc(NC(=O)CC)cc2nc(C)ccc12 do in these assays?
Pf Dd2 inh: -16.2%

What do the screens show for `COc1ccc(-c2ccc3c(c2)C(=O)N2CCN(C(=O)COCC(=O)O)C[C@@H]2C(=O)N3)c(OC)c1`?
Pf Dd2 inh: 16.2%

Results for O=C(Nc1ccc(N2CCOCC2)cc1)C1(CCO)CCN(c2ncccn2)C1 (stereo not given) ?
Pf Dd2 inh: -25.4%

How did CC(C)c1nnc(C2CN(C(=O)c3ccc(F)c(F)c3)CC23CCOCC3)o1 (stereo not given) do in these assays?
Pf Dd2 inh: -5.7%

What do the screens show for `COc1ccc(Cl)cc1C(=O)NC1CCN(c2cc(-c3cccs3)[nH]n2)CC1`?
Pf Dd2 inh: -0.1%

What do the screens show for `COCCc1nncn1C1CCN(C(=O)c2cc(C)ccc2C)CC1`?
Pf Dd2 inh: inactive

What do the screens show for `CCOC(=O)c1[nH]c2c(c1Cc1ccccc1OC)C(=O)CC(c1ccccc1)C2` (stereo not given)?
Pf Dd2 inh: 11.2µM*

How did Cc1cc(N2CCN(CC3CCCCC3)C(CCO)C2)nc(N)n1 (stereo not given) do in these assays?
Pf Dd2 inh: -27.5%

How did CCc1nc2c(c(-c3ccc(O)cc3)n1)CCN(Cc1ccccc1C(F)(F)F)CC2 do in these assays?
Pf Dd2 inh: 1.78µM*

How did Cc1ccc(CSCC(=O)N2CCN(c3cc(Cl)ccc3C)CC2)cc1 do in these assays?
Pf Dd2 inh: inactive

Results for O=C(c1ccnnc1)N1C[C@@H](COCC2CC2)[C@H](c2ccccn2)C1 ?
Pf Dd2 inh: 20.1%

What do the screens show for `O=c1[nH]c(N2CCOCC2)nc2c1CCN(Cc1ccccc1Br)CC2`?
Pf Dd2 inh: 1.26µM*

What do the screens show for `COCCN1C(=O)CC[C@]2(C(=O)NC3CCCCC3)CCCC[C@@H]12`?
Pf Dd2 inh: -3.8%

How did COC(=O)c1ccc(Cn2cnc3nc4c(cc3c2=O)CCCC4)cc1 do in these assays?
Pf Dd2 inh: 55.6%
